Our source for the inhibition values is PubChem BioAssay AID2544 (Sanford-Burnham Center for Chemical Genomics, 2010).

Each structure is given as a SMILES string. Screen size: about 330,000 compounds; about 390 (0.12%) were called active. The list comes from a sample in which actives are over-represented; it also holds similar structures and randomly drawn compounds. Values without a mark were called inactive.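 Rule for the calls: active = inhibition reaching a set limit with compound at 10 µM in the primary screen (cut at about 35% in these data); inactive = the rest.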

Chain of Intestinal-type alkaline phosphatase (Homo sapiens) (P09923 whole entry, looked up): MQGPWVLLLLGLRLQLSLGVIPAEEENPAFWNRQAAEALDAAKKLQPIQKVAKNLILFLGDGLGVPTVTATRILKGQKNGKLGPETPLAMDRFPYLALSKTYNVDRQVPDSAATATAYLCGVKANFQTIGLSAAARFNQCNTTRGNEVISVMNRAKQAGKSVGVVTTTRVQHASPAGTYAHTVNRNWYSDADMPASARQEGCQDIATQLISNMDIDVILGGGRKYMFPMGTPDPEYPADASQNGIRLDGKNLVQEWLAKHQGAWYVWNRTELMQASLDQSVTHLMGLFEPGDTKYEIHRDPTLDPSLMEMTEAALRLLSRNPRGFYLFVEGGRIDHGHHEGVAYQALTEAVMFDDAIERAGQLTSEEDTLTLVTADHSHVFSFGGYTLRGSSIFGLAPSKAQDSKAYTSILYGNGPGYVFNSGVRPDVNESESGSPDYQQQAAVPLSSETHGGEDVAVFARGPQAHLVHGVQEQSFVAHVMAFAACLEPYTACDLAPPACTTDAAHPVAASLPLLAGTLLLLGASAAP

This assay has as its target Intestinal-type alkaline phosphatase (Homo sapiens) (UniProt P09923). The assay can be described thus: blockers of intestinal alkaline phosphatase activity – biochemical, luminescence, uHTS, primary screen (AID 2544).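 Note: plate controls were DMSO wells with enzyme for no effect and no-enzyme buffer wells for full effect.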 The note with it: purified IAP, CDP-Star luminescence, 30 min; at 10 µM; active compounds read high.
The term inhibition denotes the relative decrease from the control value, in per cent. Take `CC(=O)c1ccc(N2CCN(CC(=O)Nc3ccccc3N3CCOCC3)CC2)cc1`: the inhibition was 6.2%. In the case of `CCN1/C(=C\c2ccc3ccccc3[n+]2CC)Sc2cc(C)ccc21`, the inhibition was 39.8% (active). Regarding `CC#CC[N+](C)(C)CCCCCC`, the inhibition is 6.2%.

As to `COc1cccc(CNC(=O)C2CC(=O)N(C3CCCCCCC3)C2)c1` (stereo not given), the inhibition was -15%. The value for `COc1ccc(CNC(=O)CSc2n[nH]c(N)n2)cc1OC` was 5.7%; that for `O=C(CNC(=O)c1n[nH]c2ccccc12)Nc1cc(Cl)ccc1Cl` was -16.2%. For the compound `CC(C)C[C@H](NC(=O)[C@@H]1O[C@H]1C(=O)O)C(=O)NCCCCN=C(N)N`, the inhibition was 14.6%. On to `Cn1cnnc1Sc1ccc(S(C)(=O)=O)cc1[N+](=O)[O-]`, for which the inhibition is -11.6%. For `CCC(C)C(=O)Nc1ccccc1N1CCN(c2ccc(F)cc2)CC1` (stereo not given), the inhibition is 42.4% (active). Next, `CCCc1ccc(C(=O)[C@@H]2[C@@H](C(C)=O)N3c4ccc(F)cc4C=C[C@@H]3[C@@]23C(=O)Nc2ccccc23)cc1`: 0%; `CC(=O)Nc1ccc(S(=O)(=O)N2CCN(S(=O)(=O)c3cccs3)CC2)cc1`: 1.1%; `O=C(CCCl)Nc1ccc(S(=O)(=O)NCc2ccco2)cc1`: 7.1%.

For `Cc1cc(C)nc(SCc2nnc(SCC(=O)OC3CCCCC3)o2)n1`, the inhibition was -7.3%.

Take `Cc1cccn2c(=O)nc(SCC(=O)NCc3ccccc3Cl)nc12`: the inhibition is -1.6%.

Turning to `CC1(C)OC(=O)C(=CNC(CO)C(=O)O)C(=O)O1` (stereo not given), the inhibition is 4.1%.

Turning to `COc1cc(/C=C2/SC(=S)N(Cc3ccccc3)C2=O)cc(OC)c1O`, the inhibition was 39.3% (active).

With `CCOC(=O)N1CCC(NC(=O)CN2C(=O)COc3ccc(C(C)(C)C)cc32)CC1`, the inhibition is -21.5%. For the compound `COC(=O)CSc1nnc(NC(=O)CCc2ccccc2)s1`, the inhibition is -5.1%.

With `Oc1ccc(CNc2ccccc2O)cc1`, the inhibition was -0.8%. Take `Cc1ccccc1N1CC(C(=O)Nc2nnc(SCCC3OCCO3)s2)CC1=O` (stereo not given): the inhibition was 18.3%. For the compound `CCOCc1nnc(NC(=O)CCS(=O)(=O)Cc2ccccc2)s1`, the inhibition was -9.2%. Turning to `Cc1cc(N)n2nc(-c3ccc(C(C)(C)C)cc3)cc2n1`, the inhibition is -9%. As to `COc1ccc(C2C(C#N)=C(N)N(c3ncn[nH]3)C3=C2C(=O)CCC3)cc1` (stereo not given), the inhibition was 6.9%. For `CC(C)(C)c1ccc(SCCc2ccncc2)cc1`, the inhibition was -36.5%.

For `Cc1cc2ccccn2c1C(=O)c1cccc(F)c1`, the inhibition is 18.3%.
